Source: PubChem BioAssay (NCATS)
Records with an inconclusive call do not appear. Calls of active or inactive are those of the source. Calls follow the shape of the dose curve; as a rule, active = well fitted inhibition curve with a large enough effect; inconclusive = small, poorly fitted or top-dose-only effect; inactive = flat fitted curve, though single readings scatter.

Test: BET inhibitor-based combinations targeting novel dependencies in MECOM-rearranged (r) AML: AML-194 cell line (AID 2202237; also: nearly all actives have a fitted effect of over 40% in size)
Details: AML-194 (MECOM-r AML) viability, CellTiter-Glo, 48 h; series mostly up to 46 µM
Source text: Ecotropic viral insertion site 1 (EVI1) is located on chromosome 3q26.2 as part of the MECOM (MDS and EVI1 complex) locus. Under normal hematopoiesis, EVI1 is a regulator of hematopoietic stem cell maintenance and self-renewal and EVI1 levels decrease as the cells differentiate. In approximately 5-10% of de novo acute myeloid leukemia (AML) EVI1 is aberrantly expressed, including Chromosomal inv(3)(q21;q26.2) or t(3;3)(q21;q26.2) alterations (MECOM-r) that account for about 50% of AML with EVI1 overexpression 31. AMLs with high levels of EVI1 have a poor prognosis and an overall survival time averaging between 10-14 months. EVI1 overexpression confers resistance in leukemia cells, highlighting the need to develop new targeted therapies for EVI1 overexpressing AMLs.
Here, we performed an unbiased chemical drug screening by evaluating the single agent activity of a collection of 2,480 oncology-focused, approved and investigational drugs (NCATS Mechanism Interrogation Plates, MIPE v5.0) against a panel of seven AML cell lines. These included four MECOM-r cell-lines (AML-191, AML-194, UCSD-AML1 and HNT-34) and three non-MECOM-r AMLs (MV4-11, OCI-AML3 and SET-2). Exploiting the mechanistic redundancy built in the library, we identified target-level sensitivities in MECOM-r AML cells and relative activity as compared to other AML subtypes.
A collection of 2480 mechanistically annotated dugs (MIPE v5.0) was used to screen four 3q26.2 rearranged AML cell lines and three non-3q26.2 rearranged AML cell lines. This library purposely exploits redundancy by including multiple inhibitors of key onco-targets, while simultaneously encompassing mechanistic diversity, targeting more than 800 distinct mechanisms of action. Briefly, cells were seeded in 5 uL of growth media using a Multidrop Combi dispenser into 1536 well white polystyrene tissue culture treated plates (Corning) at a density of 500cells/well. For each cell-line, for each of the 2480 drugs in MIPE v5.0 library, an 11-point dose curve was generated via a 1536 pin-tool. Plates were incubated for 48 hr at standard incubator conditions, covered by a stainless steel gasketed lid to prevent evaporation. Cell viability was determined by luminescence based, Cell Titer Glo assay (Promega). In detail, 3 uL of Cell Titer Glo were added to each well and plates were incubated at room temperature for 15 min with a stainless-steel lid in place. Luminescence readings were taken using a Viewlux (PerkinElmer) with a 2 s exposure time per plate. Compound dose-response curves were normalized to DMSO and empty well controls on each plate. Quantitative drug activity data from dose-response curves was determined utilizing area Under the Curve (AUC) and Z-transformed AUC (Z-AUC, a mean-centering transformation applied to each individual cell-line screened).
Potency is read from the fitted curve at half-maximal effect.

| Compound | Potency |
| --- | --- |
| COc1cc([C@@H]2c3cc4c(cc3[C@@H](O[C@@H]3O[C@@H]5CO[C@@H](C)O[C@@H]5[C@H](O)[C@@H]3O)[C@H]3COC(=O)[C@H]23)OCO4)cc(OC)c1O | 2.09 µM (active) |
| COc1ccc(S(=O)(=O)N[C@@H](CNc2nc(C)nc(N3CCC(c4ccc5c(n4)NCCC5)CC3)c2C)C(=O)O)cc1 | inactive |
| COCCNCc1ccc(-c2cc3nccc(Oc4ccc(NC(=S)NC(=O)Cc5ccc(F)cc5)cc4F)c3s2)nc1 | 2.63 µM (active) |
| CCC(=O)Nc1cccc(Oc2nc(Nc3ccc(N4CCN(C)CC4)cc3OC)ncc2Cl)c1 | 23.5 µM (active) |
| COc1ccc2nc(S(=O)Cc3ncc(C)c(OC)c3C)[nH]c2c1 (stereo not given) | inactive |
| CCCCNc1ncc2c(-c3ccc(F)cc3)nn(CC3CCC(N)CC3)c2n1 (stereo not given) | 5.74 µM (active) |
| O=C1CC[C@H](N2Cc3c(OCc4ccc(CN5CCOCC5)cc4)cccc3C2=O)C(=O)N1 | inactive |
| OCCOc1ccc(/C(=C(/CCCl)c2ccccc2)c2ccccc2)cc1 | inactive |
| CC(C)(c1ccc(OCC(O)CO)cc1)c1ccc(OCC(O)CCl)cc1 (stereo not given) | inactive |
| CC(C)C[C@H](NC(=O)[C@H](Cc1ccccc1)NC(=O)OCc1ccccc1)C(=O)C=O | inactive |
| CCC(=O)OCC(=O)C1(OC(=O)CC)C(C)CC2C3CCC4=CC(=O)C=CC4(C)C3(F)C(O)CC21C (stereo not given) | inactive |
| c1ccc(-c2cc(CCC3CCNCC3)c3ccccc3n2)cc1 | 26.3 µM (active) |
| C=C1/C(=C\C=C2/CCC[C@]3(C)[C@@H]([C@H](C)CCCC(C)(C)O)CC[C@@H]23)C[C@@H](O)C[C@@H]1O | 23.5 µM (active) |
| CC(=O)c1ccc2c(c1)c1cc(C(C)=O)ccc1n2CCNC(C)C | 1.32 µM (active) |
| COc1cc(Nc2cnc(C#N)c(O[C@H](C)CN(C)C)n2)ncc1-c1cnn(C)c1 | 1.48 µM (active) |
| CCC(=C/[C@H](C)C/C=C/C(C)=C/[C@@H](C)C(=O)[C@@H](C)[C@H](O)[C@@H](C)C/C(C)=C/C(=O)O)/C=C/[C@@H]1OC(=O)C=C[C@@H]1C | 0.0019 µM (active) |
| CN[C@@H](C)C(=O)N[C@@H]1C(=O)N(Cc2c(C)ccc3ccccc23)c2ccc(C#N)cc2N(C(C)=O)[C@H]1C | inactive |
| O=C(Nc1cccc(C(F)(F)F)c1)c1cccc2cc(Oc3cc(CO)ncn3)ccc12 | inactive |
| O=c1cc(N2CCOCC2)oc2c(-c3ccc4c(c3)OCCO4)csc12 | 2.95 µM (active) |
| C/C(=N\NC(=O)c1cccc(S(=O)(=O)N2CCOCC2)c1)c1cc(Cl)ccc1O | 4.17 µM (active) |

| Compound | Potency |
| --- | --- |
| CNCCCOc1cc(F)c(-c2c(Cl)nc3ncnn3c2N[C@@H](C)C(F)(F)F)c(F)c1 | 0.105 µM (active) |
| C=CCc1cccc(/C=N/NC(=O)CN2CCN(Cc3ccccc3)CC2)c1O | 14.8 µM (active) |
| COc1ccc2c(c1OC)C(=O)OC2[C@H]1c2c(cc3c(c2OC)OCO3)CCN1C (stereo not given in full) | 20.9 µM (active) |
| C/C=C/C[C@@H](C)C(=O)[C@H]1C(=O)N[C@@H](C(C)C)C(=O)N(C)CC(=O)N(C)[C@@H](CC(C)C)C(=O)N[C@@H](C(C)C)C(=O)N(C)[C@@H](CC(C)C)C(=O)N[C@@H](C)C(=O)N[C@H](C)C(=O)N(C)[C@@H](CC(C)C)C(=O)N(C)[C@@H](CC(C)C)C(=O)N(C)[C@@H](C(C)C)C(=O)N1C | 10.2 µM (active) |
| NC(=O)C1=C(O)[C@@]2(O)C(=O)C3=C(O)c4c(O)cccc4C[C@H]3C[C@H]2CC1=O | 10.5 µM (active) |
| O=C(O)c1ccccc1-c1ccc(/C=c2\sc3nc4cc(Br)cnc4n3c2=O)o1 | inactive |
| O=C(O)/C(S)=C/c1ccc(I)cc1 | inactive |
| C=CC(=O)Nc1cc2c(Nc3ccc(F)c(Cl)c3)ncnc2cc1C#CC(C)(C)N1CCN(C)CC1 | 4.68 µM (active) |
| Nc1nc(=S)c2[nH]cnc2[nH]1 | 3.72 µM (active) |
| Cc1cc(C)c2c(c1)[C@@H](N(Cc1cc(C(F)(F)F)cc(C(F)(F)F)c1)c1nnn(C)n1)CCCN2CC1CCC(C(=O)O)CC1 (stereo not given in full) | inactive |
| O=C1Cc2cc(C(=O)NC3C[C@H]4CC[C@@H](C3)N4S(=O)(=O)CC3CCN(CCCC(F)(F)F)CC3)c(Cl)cc2N1 (stereo not given in full) | inactive |
| COc1ccc(CC2c3cc(OC)c(OC)cc3CC[N+]2(C)CCC(=O)OCCCCCOC(=O)CC[N+]2(C)CCc3cc(OC)c(OC)cc3C2Cc2ccc(OC)c(OC)c2)cc1OC (stereo not given) | inactive |
| CNC(=O)CCc1cc(-c2ccc(-c3ccc(C(F)(F)F)cc3)cc2)n(-c2ccc(N3CCNCC3)cc2)n1 | 7.42 µM (active) |
| C=C(c1ccc(C(=O)O)cc1)c1cc2c(cc1C)C(C)(C)CCC2(C)C | inactive |
| CCC(=O)NS(=O)(=O)c1ccc(-c2c(-c3ccccc3)noc2C)cc1 | inactive |
| COc1ccc(-c2oc3ncnc(N)c3c2-c2ccc(NC(=O)Nc3cc(C(F)(F)F)ccc3F)cc2)cc1 | 7.42 µM (active) |
| Nc1ncccc1-c1nc2ccc(-c3ccccc3)nc2n1-c1ccc(C2(N)CCC2)cc1 | 29.5 µM (active) |
| Clc1cccc(-c2ccc(-c3nnc(CCCc4ccc5cccnc5n4)o3)cc2)c1 | inactive |
| O=C(CCCCCCNC(=O)c1cnc(N(c2ccccc2)c2ccccc2Cl)nc1)NO | 10.5 µM (active) |
| Cc1ccc(NC(=O)c2ccc3c(c2)OCCO3)cc1NC(=O)c1ccc2nc(OCCN3CCCC3)ccc2c1 | 0.204 µM (active) |
